LmPK inhibitor – qHTS Assay for Inhibitors of Leishmania Mexicana Pyruvate Kinase (LmPK). purified LmPK, Kinase-Glo ATP luminescence, 1 h. Potency, µM (doses to about 57.5 µM), most hits filed as inhibitors. hit rate 0.37% among 290,000. Q27686. AID 1721, 2009
Target sequence (Q27686 whole entry, looked up): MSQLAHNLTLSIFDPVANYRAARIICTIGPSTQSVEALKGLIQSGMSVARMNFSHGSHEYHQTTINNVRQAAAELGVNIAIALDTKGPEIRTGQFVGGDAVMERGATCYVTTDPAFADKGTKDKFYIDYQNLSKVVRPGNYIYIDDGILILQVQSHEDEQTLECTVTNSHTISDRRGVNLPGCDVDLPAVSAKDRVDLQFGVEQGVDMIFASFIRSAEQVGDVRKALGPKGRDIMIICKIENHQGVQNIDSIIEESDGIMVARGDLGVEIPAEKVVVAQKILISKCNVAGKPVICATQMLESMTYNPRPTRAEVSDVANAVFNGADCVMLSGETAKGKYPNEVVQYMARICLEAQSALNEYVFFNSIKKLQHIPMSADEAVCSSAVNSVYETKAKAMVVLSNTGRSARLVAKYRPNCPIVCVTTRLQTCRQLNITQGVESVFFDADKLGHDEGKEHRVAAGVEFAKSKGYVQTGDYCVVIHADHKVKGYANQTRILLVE
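Purified LmPK (0.1 nM) converted ADP (0.1 mM) to ATP with PEP (0.5 mM) in imidazole buffer pH 7.2 with KCl and MgCl2, 1 h at room temperature. ATP was read by Kinase-Glo luminescence; data normalized to uninhibited and no-enzyme controls.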
TbPYK inhibitor – qHTS of Trypanosoma Brucei Inhibitors; pyruvate kinase (Trypanosoma brucei), Q57TT1; hit rate 0.12% among 410,000; TbPYK enzyme, Kinase-Glo Plus ATP luminescence, 45 min; Potency, µM (series often up to 76.8 µM), most hits filed as inhibitors; AID 624173, 2012; further: nearly all actives have a fitted effect of over 50% in size
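Activity of T. brucei pyruvate kinase was followed by Kinase-Glo Plus luminescence after the enzyme reacted 45 min at room temperature with 130 uM ADP (final) and substrate. Test compounds were added before ADP at multiple concentrations.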
Sm TGR block – qHTS Assay for the Inhibitors of Schistosoma Mansoni Peroxiredoxins; AID 485364, 2010; Potency, µM (top dose mostly 114 µM), actives largely listed as inhibitors; Schistosoma mansoni thioredoxin glutathione reductase (TGR), Q962Y6; purified TGR, DTNB reduction, TNB absorbance 405 nm; hit rate 3% among 360,000; further: nearly all actives have a fitted effect of over 60% in size
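First, TGR (20 nM dispensed) and NADPH were mixed with compound. Second, a 15 min room-temperature incubation followed. Third, further NADPH and then DTNB were added to start the reaction. Finally, TNB absorbance was monitored kinetically.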
Shiga inhibitor – A qHTS for Small Molecule Inhibitors of Shiga Toxin; Vero cells, Shiga toxin protein synthesis inhibition reporter; hit rate 9.2% among 290,000; AID 2315, 2010; inhibition, % at 38.7 µM; in the data active means inhibition mostly above about 28%, no sharp cut-off; inactive means mostly below about 43%
CHX counter – Cycloheximide Counterscreen for Small Molecule Inhibitors of Shiga Toxin; cell reporter, cycloheximide protein synthesis inhibition counterscreen; AID 2314, 2010; hit rate 12% among 300,000; max response, %; in the data active means max response mostly above about 13%, no sharp cut-off; inactive means mostly below about 14%; further: read at 38.3 µM for the half of the compounds with a filed dose
Giardia FBPA inh – qHTS Assay for Inhibitors of Fructose-1,6-bisphosphate Aldolase from Giardia Lamblia; purified Giardia FBPA; Potency, µM (highest dose often 59.6 µM), usual class: inhibitors; hit rate 0.71% among 290,000; AID 2451, 2010; further: nearly all actives have a fitted effect of over 55% in size
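Giardia FBPA (40 nM reagent) was preincubated 10 min at RT with compound (up to 57.5 uM final), then substrate plus GAPDH/TPI/NAD/arsenate coupling system with diaphorase/resazurin was added; resorufin fluorescence (525/598 nm) was read after 20 min.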
Hits are given with their value; - = inactive; ? = inconclusive; . = no result shown. Shown is part of a subset that was picked to be rich in hits. Unless noted, the call rests on the fitted dose curve; in most records, active means well fitted curve in the direction sought with a large enough effect; inconclusive means small, poorly fitted or top-dose-only effect, or another doubt; inactive means no such curve, though single readings can be large; an effect the other way counts as inactive or inconclusive.

SMILES | LmPK inhibitor | TbPYK inhibitor | Sm TGR block | Shiga inhibitor | CHX counter | Giardia FBPA inh
O=C(COC(=O)/C=C/c1ccccc1[N+](=O)[O-])Nc1ccc(OCc2ccccc2)cc1 | - | - | - | 39.3 | 17.1 | -
CC(/C=C/c1ccc(O)cc1)=N/O | ? | - | - | 28 | 19 | -
CS(=O)(=O)N(CC(=O)N1CCc2ccccc2C1)Cc1ccccc1 | - | - | - | - | - | -
COc1ccc(NC(=O)C(OC(=O)c2cnccn2)c2ccccc2)cc1Cl (stereo not drawn) | - | - | - | - | 17.4 | .
COc1ccccc1NC(=O)c1oc2ccccc2c1NC(=O)c1ccccc1C(F)(F)F | . | - | - | . | . | .
O=C(/C=C/c1ccco1)N1CCc2ccccc21 | 7.9µM | ? | 7.9µM | 59 | 29 | -
O=c1oc2ccccc2c(N2CCCC2)c1CN1CCCC1 | - | - | 35µM | - | - | -
O=C(Nc1ccnn1C1CCN(C(=O)c2ccc(F)cc2)CC1)C1CCOC1 (stereo not drawn) | - | - | - | - | - | -
O=C(CCS(=O)(=O)c1ccccc1)N(Cc1cccnc1)c1nc2c(Cl)cccc2s1 | . | - | 1.58µM | - | - | .
COC(=O)CSc1nnc(-c2sc3ccccc3c2Cl)o1 | - | - | - | - | - | -
Cc1cccc2nc(CSc3ncccc3C(=O)O)cn12 | - | - | - | - | - | ?
CC(=O)Nc1cccc(NC(=O)c2oc3ccccc3c2C)c1 | - | . | - | 100 | 48 | -
O=C1C2CC=C(Cl)CC2C(=O)N1CCCCCCN1C(=O)C2CC=C(Cl)CC2C1=O (stereo not drawn) | - | - | 22.4µM | - | - | ?
CSc1ncc(C(=O)NCc2cccc(C)c2)c(-c2ccccc2)n1 | . | - | - | . | . | .
Cc1ccc(-c2ccc(OCC(=O)N3CCOCC3)cc2)cc1 | - | - | - | 62 | 42 | -
CCOC(=O)C1(O)Oc2cc(OC)cc(OC)c2C(=O)C1c1ccccc1 (stereo not drawn) | . | . | . | . | . | -
Oc1ccc(C=Nc2ccccc2-c2nc3ccccc3[nH]2)cc1 | - | - | - | 92 | 70 | -
CN1C(=O)C(Cc2ccc(OCc3ccccc3)cc2)C(=O)N(C)C1=O | - | - | - | 67 | 38 | -
COc1ccc(/C=N/NC(=O)CNc2n[nH]c(=O)[nH]c2=O)cc1OC | - | - | - | - | - | -
COc1ccc(COC[B-](F)(F)F)cc1 | . | - | . | . | . | .
COc1ccc(N=c2oc3ccc(OC)cc3cc2-c2nc3ccccc3[nH]2)cc1 | - | - | - | 162 | 28 | -
CCOc1ccc(N2CC(C(=O)Nc3ccc(S(=O)(=O)Nc4nccs4)cc3)CC2=O)cc1 (stereo not drawn) | - | - | - | - | - | .
O=C(Cc1ccccc1)Nc1ccc(NC(=O)c2cccs2)cc1 | - | - | - | - | - | -
O=C(NC1CCCCC1)c1ccc2ccccc2c1O | . | - | . | . | . | .
C=CCn1nc2n(c1=O)-c1ccccc1SC2 | - | - | - | - | - | -
SMILES | LmPK inhibitor | TbPYK inhibitor | Sm TGR block | Shiga inhibitor | CHX counter | Giardia FBPA inh
O=C(CCCn1c(=O)c2ccccc2n(CC(=O)NCc2ccco2)c1=O)NCc1ccco1 | - | - | 25.1µM | - | - | -
Cc1ccc(NC(=O)CSCC(=O)Nc2cc(S(=O)(=O)N3CCOCC3)ccc2OC(C)C)cc1 | . | - | . | . | . | .
O=C1C2CCN(CC2)[C@@H]1Cc1ccc2ccccc2c1O | - | - | - | 40 | 33 | ?
CCc1ncnc2cc(OC)c(OC)cc12 | . | - | . | . | . | .
O=C(COC(=O)c1ccccn1)Nc1nc(-c2ccccc2)cs1 | - | - | - | 81 | 42 | -
COc1ccc(/C=C/c2nnc(NC(C)=O)s2)cc1 | - | - | - | 72 | 35 | -
N#C/C(=C\Nc1ccccc1O)c1nc2ccccc2o1 | - | - | - | 70.6 | 25.9 | -
CC(Oc1ccccc1)c1ccn[nH]1 (stereo not drawn) | - | - | . | - | - | -
COc1ccc(-c2noc(-c3ccccc3Cl)n2)cc1OC | - | - | - | 65.1 | 56.1 | -
Cc1cccc(NC(=O)COC(=O)CN2C(=O)c3ccccc3C2=O)c1C | . | - | . | . | . | .
CCN(CC)c1ccc(-c2nc3cnccc3n2C)cc1 | - | - | - | 135.2 | 32.6 | -
O=C(Nc1ccccc1Br)C(Cc1ccccc1)NS(=O)(=O)c1cccc2nsnc12 (stereo not drawn) | . | - | - | . | . | .
O=C1NCCCc2c1oc1cc(Br)c(O)c(Br)c21 | - | - | - | - | - | -
Cc1cc(OCC(=O)NCCN2CCOCC2)c2c(C)c(C)c(=O)oc2c1 | - | - | - | - | - | -
COC(=O)c1ccccc1NC(=O)CN(c1ccc(OC)cc1)S(C)(=O)=O | - | - | - | - | - | -
CCOCCCNC(=S)N1CCN(C(=O)C(=O)Nc2ccc(C(=O)OC)cc2)CC1 | - | - | - | - | - | -
C[C@H]([C@H](C)N1CC(=O)NC(=O)C1)N1CC(=O)NC(=O)C1 | . | . | . | - | - | ?
COn1c(-c2ccc(Cl)cc2)nc2ccc(Cl)cc21 | - | - | - | 69 | 27 | -
Cc1c(C(=O)Nc2nc3ccccc3[nH]2)cccc1[N+](=O)[O-] | - | - | - | - | 15 | -
COc1ccccc1/C=C/C=N/n1c(-c2ccccn2)n[nH]c1=S | - | ? | - | 64 | 34 | ?
COc1ccccc1CNCc1ccc2c(c1)OCO2 | . | - | . | . | . | .
O=c1c2cccc(Cl)c2nc2n1Cc1ccccc1-2 | - | - | - | - | 18.0 | -
Cc1nc(N2CCC(C)CC2)c2nnn(Cc3ccccc3)c2n1 | - | - | - | 56.1 | - | -
COc1ccc(OC)c(NC(=O)c2cc(-c3cc(Cl)ccc3O)n[nH]2)c1 | - | - | - | - | - | -
O=C1/C(=C/c2ccc(F)cc2)Oc2cc(OC(=O)N3CCOCC3)ccc21 | - | - | - | - | - | -
CC(C)(C)[C@H]1COC(=O)CCC/C=C/C[C@H](CC(=O)NCCO)C(=O)N1 | . | - | . | . | . | .
Nc1nc2ccc(-c3nc4ccccc4o3)cc2s1 | - | - | - | 13 | 36 | -
CC(C)(C)n1cnc2cc(NC(=O)c3ccccc3)ccc21 | - | - | - | 93 | 34 | -
COc1ccc(Cl)cc1NC(=O)CN(C)CC(=O)Nc1cc(OC)c(OC)c(OC)c1 | - | - | - | - | - | -

Screens as filed in PubChem BioAssay.
